{
  "source": "paper PMC4552634",
  "about": "“A New Set of Chemical Starting Points with Plasmodium falciparum Transmission-Blocking Potential for Antimalarial Drug Discovery” (PLoS ONE, 2015)",
  "note": "Out of some 13,000 compounds screened, about 3,200 (25%) showed an effect of 50% or more. The list shows a part of the results.",
  "data": [
    {"tested_on": "P. falciparum stage V gametocytes", "set-up": "BacTiter-Glo ATP luminescence viability of purified stage V gametocytes in 384-well plates, per cent inhibition versus DMSO", "details": "48 h, 5 µM; inhibitor", "units": {"% Inhibition": "%"}, "values": [
      {"smiles": "Cc1[nH]c(C)c(-c2ccc(Oc3ccc(Cl)cc3)cc2)c(=O)c1Cl", "note": "[TCMDC-137418]", "% Inhibition": 32.25},
      {"smiles": "Cc1ccc(C(=O)Nc2ccc(OC3CCN(CCC(C)C)C3)c(Cl)c2)cc1", "note": "(stereo not shown) [TCMDC-133983]", "% Inhibition": 31.29},
      {"smiles": "C=CC[C@H](C[C@H](O)[C@H](Cc1ccccc1)NC(=O)c1ccc(-c2cccnn2)cc1)C(=O)NC1CCCCC1", "note": "[TCMDC-141421]", "% Inhibition": -14.32},
      {"smiles": "O=C(/C=C/c1ccc(Cl)c(Cl)c1)NCCCCCN1CCC(NC(=O)NC2CCCCCC2)CC1", "note": "[TCMDC-135698]", "% Inhibition": -24.64},
      {"smiles": "CCC(=Cc1cccc([N+](=O)[O-])c1)C(=O)NCC1CCN(c2nc(N)c3cc(OC)c(OC)cc3n2)CC1.Cl", "note": "[TCMDC-138165]", "% Inhibition": 19.29},
      {"smiles": "COc1cccc(CNC[C@@H](O)[C@H](Cc2ccccc2)NC(=O)c2cc(C3CCCC3)cc(N3CCCCS3(=O)=O)c2)c1", "note": "[TCMDC-134523]", "% Inhibition": 42.74},
      {"smiles": "Cn1cnc2c(SCc3ccc(OCc4ccccc4)cc3)ncnc21", "note": "[TCMDC-136496]", "% Inhibition": -19.47},
      {"smiles": "COCC(C)n1c(SCC(=O)Nc2cc(C(F)(F)F)ccc2Cl)nc2ccccc2c1=O", "note": "(stereo not drawn) [TCMDC-125436]", "% Inhibition": 2.32},
      {"smiles": "CCCn1c(Sc2ccc(C#N)c([N+](=O)[O-])c2)nnc1-c1ccc(Cl)cc1", "note": "[TCMDC-135581]", "% Inhibition": 50.77},
      {"smiles": "O=C(/C=C/c1ccc(Cl)c(Cl)c1)NCCCCCN1CCC(NC(=O)Nc2cc(Cl)nc(Cl)c2)CC1", "note": "[TCMDC-135889]", "% Inhibition": -21.96},
      {"smiles": "O=C(CCc1ccco1)NC1CCN(CC2(c3ccc(Cl)cc3)CCC2)CC1", "note": "[TCMDC-124834]", "% Inhibition": 42.25},
      {"smiles": "CN1CCC(NCc2ccc(-c3ccc(S(=O)(=O)NCc4ccccc4)cc3)cc2)CC1", "note": "[TCMDC-132227]", "% Inhibition": 101.8},
      {"smiles": "COc1ccc(-n2cc(CNCCCn3ccnc3)c(-c3cccc(F)c3)n2)cc1", "note": "[TCMDC-124651]", "% Inhibition": 46.38},
      {"smiles": "COc1ccc(CCN(C)CCCCc2ccc(NC(=O)c3cccc4c(=O)c5cc(F)ccc5sc34)cc2)cc1OC", "note": "[TCMDC-131961]", "% Inhibition": 94.02},
      {"smiles": "C[C@@H]1CN(C(c2cccc(O)c2)c2cccc(C(=O)N(C)c3cccc(F)c3)c2)[C@@H](C)CN1C(c1cccc(O)c1)c1cccc(C(=O)N(C)c2cccc(F)c2)c1", "note": "(stereo partly shown) [TCMDC-137248]", "% Inhibition": -16.24},
      {"smiles": "C(=N\\Nc1nccc2sc(-c3cccnc3)cc12)/c1ccncc1", "note": "[TCMDC-135305]", "% Inhibition": -45.13},
      {"smiles": "Cc1ccc(Nc2nc(C)cc(NC3CCN(C)CC3)n2)cc1", "note": "[TCMDC-133997]", "% Inhibition": 39.13},
      {"smiles": "COc1ccc(N2CCc3c(-c4cccc5cnccc45)cc(C)nc32)c(C)c1", "note": "[TCMDC-136362]", "% Inhibition": -0.3846},
      {"smiles": "CCN(CC)CCCN(Cc1ccc(-c2ccc(C(F)(F)F)cc2)cc1)C(=O)Cn1c(SCc2cccc(F)c2F)cc(=O)c2ccccc21", "note": "[TCMDC-141175]", "% Inhibition": 139.9},
      {"smiles": "N#Cc1ccc2c(c1)CCN(CCC1CCC(NC(=O)/C=C/c3cccc4cc[nH]c34)CC1)CC2", "note": "(stereo not shown) [TCMDC-139671]", "% Inhibition": -14.99},
      {"smiles": "Cc1ccc(NC(=O)C2CCC2)cc1-c1ccc(C(=O)NCC2CC2)cc1", "note": "[TCMDC-138709]", "% Inhibition": -25.69},
      {"smiles": "CS(=O)(=O)c1ccc(CNCc2cccc(-c3ccc(-c4nc5ccc(C(F)(F)F)cc5[nH]4)cc3)c2)cc1", "note": "[TCMDC-132902]", "% Inhibition": -71.66},
      {"smiles": "CN1CCN(c2ccc(-c3nc4c(C(N)=O)c(OCc5cc(Cl)cc(Cl)c5)ccc4[nH]3)cc2)CC1", "note": "[TCMDC-133563]", "% Inhibition": 101.6},
      {"smiles": "O=C(NCC1CCC(CNCCCc2ccccc2)CC1)c1cc(Cl)cc(Cl)c1", "note": "(stereo not shown) [TCMDC-140679]", "% Inhibition": -14.35},
      {"smiles": "COc1ccc(CCCCN2C(=O)C(c3ccccc3)(c3ccccc3)N=C2N)cc1", "note": "[TCMDC-136522]", "% Inhibition": -62.46},
      {"smiles": "CN=C(N)c1ccc(NC(=O)c2ccc(C(=O)Nc3ccc(C(N)=NC)cc3)cc2)cc1", "note": "[TCMDC-137214]", "% Inhibition": -8.132},
      {"smiles": "C=CCOC(=O)N1CCC(CNCc2ccc(-c3cccc(-c4nc5cc(F)ccc5[nH]4)c3)cc2)C1.O=C(O)C(F)(F)F", "note": "(stereo not shown) [TCMDC-133044]", "% Inhibition": 2.158},
      {"smiles": "CN1CCC(C(=O)Nc2cccc(-c3ccc(-c4nc5cc(C(F)(F)F)ccc5[nH]4)s3)c2)CC1", "note": "[TCMDC-132184]", "% Inhibition": 18.99},
      {"smiles": "CN1CCN(CCCN(Cc2cccc(-c3cccc(CNCCc4ccccc4)c3)c2)C(=O)Nc2ccccc2)CC1", "note": "[TCMDC-140594]", "% Inhibition": 106.2},
      {"smiles": "O=c1c2sc(-c3ccc(Cl)cc3)cc2ncn1Cc1ccc(OCCN2CCCC2)c2ccccc12", "note": "[TCMDC-135387]", "% Inhibition": 24.51},
      {"smiles": "O=C(Cn1c(SCc2cccc(F)c2F)cc(=O)c2ccccc21)N(CCCn1ccnc1)Cc1ccc(-c2ccc(C(F)(F)F)cc2)cc1", "note": "[TCMDC-141467]", "% Inhibition": 68.26},
      {"smiles": "Nc1nc(N)c2c(ccc3[nH]c(-c4ccccc4Cl)nc32)n1", "note": "[TCMDC-137840]", "% Inhibition": 117.2},
      {"smiles": "CCC1(C)N=C(N)N=C(N)N1c1ccccc1", "note": "(stereo not shown) [TCMDC-131294]", "% Inhibition": 1.322},
      {"smiles": "CON=Cc1ccn(-c2ccc(O)c3c2C[C@H]2C[C@H]4[C@H](N(C)C)C(=O)C(C(N)=O)=C(O)[C@@]4(O)C(=O)C2=C3O)c1", "note": "[TCMDC-138646]", "% Inhibition": 4.088},
      {"smiles": "COc1ccc(NC(=O)[C@H](CC(C)C)Nc2cc(C)nc(NCCc3cccs3)n2)cc1", "note": "[TCMDC-134875]", "% Inhibition": -27.08},
      {"smiles": "COc1cccc(C=CC(=O)NC2CCC(CN3CCC(c4c[nH]c5ccccc45)CC3)CC2)c1OC", "note": "(stereo not drawn) [TCMDC-139902]", "% Inhibition": 78.88},
      {"smiles": "Cc1cccc2[nH]c(-c3ccc(-c4cccc(NC(=O)Cc5cnc[nH]5)c4)cc3)nc12", "note": "[TCMDC-136942]", "% Inhibition": 73.44},
      {"smiles": "COC(=O)c1ccc(CC(C)NCC(O)c2cccc(SC(F)(F)F)c2)cc1", "note": "(stereo not drawn) [TCMDC-131494]", "% Inhibition": 25.48},
      {"smiles": "O=C(Nc1cncc(NC(=O)c2ccc(Cl)c(Cl)c2)c1)c1ccc(Cl)c(Cl)c1", "note": "[TCMDC-134576]", "% Inhibition": -22.28},
      {"smiles": "N#Cc1ccc(CN2CCC(NC(=O)c3ccc(-c4nnc(-c5cccc6ccccc56)o4)cc3)CC2)cc1", "note": "[TCMDC-136131]", "% Inhibition": 6.646},
      {"smiles": "COc1ccc(CC(=O)Nc2ccc(Nc3nc(C)cc(N4CCCC4)n3)cc2)cc1", "note": "[TCMDC-124966]", "% Inhibition": -9.476},
      {"smiles": "COc1c(C2CCN(CCCCNC(=O)c3cc(-c4ccc(Cl)cc4)[nH]c3C)CC2)ccc2c1CCCC2", "note": "[TCMDC-135270]", "% Inhibition": 45.24},
      {"smiles": "CN(C)CCN(C)C(=O)c1cc(-c2ccncc2)c(-c2ccc(Cl)c(O)c2)o1", "note": "[TCMDC-141393]", "% Inhibition": -25.23},
      {"smiles": "O=S(=O)(NCCN1CCCC1)c1ccc(-c2cccc(CNCc3ccc(F)cc3)c2)s1", "note": "[TCMDC-132273]", "% Inhibition": 98.81},
      {"smiles": "COc1ccc(Nc2ncc3c(-c4cccc(NC(=O)Cc5ccncc5)c4)c[nH]c3n2)cc1OC", "note": "[TCMDC-135286]", "% Inhibition": -39.63},
      {"smiles": "CCCCNCc1ccc(-c2nc(CN(CCCN3CCN(C)CC3)C(=O)Nc3cccc(Cl)c3)cs2)cc1", "note": "[TCMDC-141637]", "% Inhibition": 88.1},
      {"smiles": "CC(C)C[C@H](Nc1ccc(C#N)c2ccccc12)C(=O)N[C@@H]1CCCc2ccccc21", "note": "[TCMDC-136088]", "% Inhibition": 59.15},
      {"smiles": "N#Cc1ccc(CN2CCC(Oc3ccc(NC(=O)c4cccs4)cc3Cl)CC2)cc1", "note": "[TCMDC-133955]", "% Inhibition": 10.06},
      {"smiles": "O=C(C=CC(=O)N1CCCCC1)NCc1ccccc1", "note": "[TCMDC-131645]", "% Inhibition": 19.39},
      {"smiles": "Cc1ccccc1C1CCN(C2CCC(NC(=O)c3ccc(-c4ccccc4F)o3)CC2)CC1", "note": "(stereo not shown) [TCMDC-134110]", "% Inhibition": 121.1},
      {"smiles": "Nc1ccc(-c2ccc3ccnc(N)c3c2)cc1", "note": "[TCMDC-136763]", "% Inhibition": -16.03},
      {"smiles": "COc1ccc(CNC2CCN(C)CC2)cc1-c1ccc(S(=O)(=O)NCCc2ccccn2)s1", "note": "[TCMDC-132256]", "% Inhibition": 13.25},
      {"smiles": "CC(C)(C)c1ccc(C(=O)N2CCC3(CC2)C(=O)N(CC(=O)NCC2CCCO2)CN3c2ccccc2)cc1", "note": "(stereo not shown) [TCMDC-125172]", "% Inhibition": -58.74},
      {"smiles": "CCC(C)(C)c1ccc(OCC(O)CN2CCCCC2)c(C(C)(C)CC)c1", "note": "(stereo not shown) [TCMDC-123833]", "% Inhibition": 2.758},
      {"smiles": "COc1cccc(COCC(O)CN(CCc2ccccn2)C(=O)c2ccccc2F)c1", "note": "(stereo not shown) [TCMDC-141311]", "% Inhibition": 5.48},
      {"smiles": "O=C(Nc1ccc(-c2ccccc2)c(OCCN2CCNCC2)c1)c1ccc(-c2ccc(Cl)cc2)cc1", "note": "[TCMDC-138818]", "% Inhibition": 100.4},
      {"smiles": "O=C(Nc1ccc([N+](=O)[O-])cc1Cl)c1cc2ccccc2cc1O", "note": "[TCMDC-123517]", "% Inhibition": 12.28},
      {"smiles": "COc1ccc2nccc([C@@H](O)CN3CCC(NCc4[nH]c5ccccc5c4F)CC3)c2c1", "note": "[TCMDC-141052]", "% Inhibition": 4.499},
      {"smiles": "Cc1cc2nc(-c3ccc(C(=O)NC4CCN(Cc5ccccc5)CC4)cc3)[nH]c2cc1C", "note": "[TCMDC-140428]", "% Inhibition": -59.23},
      {"smiles": "CS(=O)(=O)Nc1ccc2[nH]cc(C3CCN(CC4CCN(C(=O)/C=C/c5ccc(Cl)c(Cl)c5)CC4)CC3)c2c1", "note": "[TCMDC-139813]", "% Inhibition": 20.88},
      {"smiles": "CO/C(=C\\C=C\\c1cc2cc(Cl)c(Cl)cc2[nH]1)C(=O)NCCCNC12CC3CC(CC(C3)C1)C2", "note": "[TCMDC-139077]", "% Inhibition": 103},
      {"smiles": "CO/C(=C\\C=C\\c1cc2cc(Cl)c(Cl)cc2[nH]1)C(=O)NC1CCN(CCCc2ccccc2)CC1", "note": "[TCMDC-139657]", "% Inhibition": 70.65},
      {"smiles": "COc1cc(C)ccc1N1CCN(CCCCNC(=O)c2ccc(NC(=O)c3ccc(Cl)cc3)cc2)CC1", "note": "[TCMDC-138374]", "% Inhibition": -7.22},
      {"smiles": "COc1ccc(O)c(Cc2cnc3nc(N)nc(N)c3c2C)c1", "note": "[TCMDC-137998]", "% Inhibition": -28.9},
      {"smiles": "Cc1cc(CN2CCCN(c3ccc4c(c3)CCN(Cc3ccc(-c5ncc[nH]5)cc3)CC4)CC2)n(C)n1", "note": "[TCMDC-136550]", "% Inhibition": 22.45},
      {"smiles": "Cc1nn(-c2ccc(Cl)cc2)c2[nH]c(CN3CCN(c4cccc(Cl)c4)CC3)cc(=O)c12", "note": "[TCMDC-124869]", "% Inhibition": 23.11},
      {"smiles": "O=C(O)C(F)(F)F.OCC1CCN(Cc2cccc(-c3ccc(-c4nc5cc(C(F)(F)F)ccc5[nH]4)s3)c2)CC1", "note": "[TCMDC-133126]", "% Inhibition": 5.885}
    ]}
  ]
}
